# A selection: hits, their analogues and other compounds. The true share with any hit is near 17%.
# ClpP mod = qHTS Assay for Activators of ClpP; ATP-dependent Clp protease proteolytic subunit (Bacillus subtilis (strain 168)), P80244; purified B. subtilis ClpP, FRET peptide cleavage, 20 min; Potency, µM (titrated, usually from 57.5 µM), inactives show at the highest dose activity change, negative = active; actives 1.9% (n = 340,000); AID 651965, 2013; active = well fitted falling curve with a large enough effect; inconclusive = small, poorly fitted or top-dose-only effect; inactive = no such curve, though single readings can be large or run the other way; note: the source files actives as falling curves though it sought activators and does not explain the sign; nearly all actives have a fitted effect of over 65% in size
#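 Purified B. subtilis ClpP, 10 microg/mL final in Tris/HCl pH8 with KCl, BSA, glycerol and Tween-20, cleaved an Abz/nitrotyrosine-quenched decapeptide. Fluorescence (ex 320, em 430) was read at 0 and 20 min at room temperature. Delta was normalized to 5.8 microM ADEP and DMSO/no-enzyme controls.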
# TDP1 inh = TDP1 (human) enzyme inhibition; Q9NUW8; recombinant TDP1, AlphaScreen DNA substrate cleavage; Potency, µM (doses to about 130 µM), without a hit: at the highest dose activity change, negative = inhibition, actives largely listed as inhibitors; actives 0.28% (n = 350,000); note: % is set by controls: 0 for no effect and ±100 for the full control effect; nearly all actives have a fitted effect of over 40% in size
# Target sequence (Q9NUW8 whole entry, looked up): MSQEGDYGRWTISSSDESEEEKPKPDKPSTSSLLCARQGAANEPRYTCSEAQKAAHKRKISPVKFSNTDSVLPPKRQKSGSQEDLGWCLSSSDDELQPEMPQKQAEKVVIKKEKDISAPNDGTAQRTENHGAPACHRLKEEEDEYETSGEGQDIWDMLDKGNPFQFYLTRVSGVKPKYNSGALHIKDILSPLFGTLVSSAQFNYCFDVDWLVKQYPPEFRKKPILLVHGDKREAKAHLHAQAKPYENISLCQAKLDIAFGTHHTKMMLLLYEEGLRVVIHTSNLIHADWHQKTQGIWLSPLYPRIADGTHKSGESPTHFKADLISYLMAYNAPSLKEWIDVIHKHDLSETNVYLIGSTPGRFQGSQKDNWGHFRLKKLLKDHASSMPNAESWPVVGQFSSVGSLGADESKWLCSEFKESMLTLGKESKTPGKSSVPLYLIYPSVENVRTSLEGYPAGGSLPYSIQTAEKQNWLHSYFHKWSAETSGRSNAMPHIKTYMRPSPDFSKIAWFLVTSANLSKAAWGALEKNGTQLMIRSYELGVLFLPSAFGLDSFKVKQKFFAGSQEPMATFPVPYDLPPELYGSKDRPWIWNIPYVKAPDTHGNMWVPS
#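 Signal: AlphaScreen proximity between streptavidin donor and anti-FITC acceptor beads on intact substrate. Reaction: Tdp1 1 nM, substrate 15 nM final, 5 min RT after 15 min compound preincubation.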
# DT40 TDP1 CPT = growth inhibition of DT40 Tdp1-/-;hTDP1 cells with camptothecin (screen for TDP1 inhibitors); chicken DT40 Tdp1-/-;hTDP1 cells + 20 nM CPT, ATP luminescence, 48 h; Potency, µM (highest dose often 46.2 µM), without a hit: at the top dose activity change, negative = growth inhibition, actives largely listed as inhibitors; actives 12% (n = 420,000); note: % is set by controls: 0 for no effect and ±100 for the full control effect; nearly all actives have a fitted effect of over 55% in size
#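 Chicken DT40 Tdp1-/- cells complemented with human TDP1, 400 cells/well, exposed to compounds plus 20 nM camptothecin for at least 48 h at 37 C; viability read as ATP content by CellTiter-Glo luminescence.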
# DT40 TDP1 no CPT = qHTS for Inhibitors of human tyrosyl-DNA phosphodiesterase 1 (TDP1): qHTS in cells in absence of CPT; DT40 Tdp1-/- hTDP1 cells, no CPT, ATP luminescence, 48 h; Potency, µM (doses to about 46.2 µM), for the others: at the top dose activity change, negative = growth inhibition, most hits filed as inhibitors; actives 15% (n = 420,000); note: % is set by controls: 0 for no effect and ±100 for the full control effect; nearly all actives have a fitted effect of over 55% in size
#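 Cells were dispensed at 400 per well, compounds added by pin tool, plates incubated ≥48 hr at 37 °C, then CellTiter-Glo added for 30 min at room temperature before luminescence reading. Line: DT40 Tdp1-/- complemented with hTDP1; camptothecin omitted.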
# Numbers without * were called inactive; ? = inconclusive; / = no result shown; [ ] = remark or other dose. Unless noted, calls come from the whole dose curve; as a rule, active = well fitted curve in the direction sought with a large enough effect; inconclusive = small, poorly fitted or top-dose-only effect, or another doubt; inactive = no such curve, though single readings can be large; an effect the other way counts as inactive or inconclusive. Potency is the fitted concentration of half-maximal effect.
SMILES,ClpP mod,TDP1 inh,DT40 TDP1 CPT,DT40 TDP1 no CPT
CCSc1nc(-c2ccccc2)nc(C(Cl)Cl)n1,0%,3%,1.8µM*,8.2µM*
Cc1ccccc1CSc1cn(CC(=O)N2CCCC2)c2ccccc12,0%,0%,?,?
C=CCN1C(=O)C(O)(CC(=O)c2ccco2)c2cc(Br)ccc21 (configuration not stated),0%,1%,2.3µM*,5.2µM*
NS(=O)(=O)c1ccc(CCNC(c2ccccc2)c2ccccc2)cc1,-5%,/,?,23µM*
CCC1(C2CCN(Cc3ccoc3)CC2)NC(=O)N(CC2COc3ccccc3O2)C1=O (configuration not stated),/,/,-12%,-24%
Cc1cc(C)cc(NC(=O)C2CCCN2/C=C/C(=O)C(F)(F)F)c1 (configuration not stated),-4%,0%,1%,-5%
Cc1cccc(NC(=O)CSCC(=O)NCc2ccco2)c1,-3%,5%,-7%,15%
COC(=O)NCC(c1cccnc1)N1CCN(c2ccccc2F)CC1 (configuration not stated),0%,0%,2%,7%
CCOC(=O)C1(C)CCCN(C(=O)c2ccc(OC(F)F)cc2)C1 (configuration not stated),0%,/,-20%,-24%
CCSc1ncc(Cl)c(C(=O)Nc2nnc(CC)s2)n1,-4%,1%,-21%,-9%
CCn1cc(CN2CCC(n3nccc3NC(=O)CCc3ccccc3)CC2)cn1,1%,4%,-14%,-3%
CN(C)C1=NCCN1CCC1CCCC1,0%,/,?,?
CC(=O)c1sc(NC(=O)c2ccccc2)nc1-c1ccccc1,-1%,7%,-17%,-22%
CCN(CC)c1ncnc2c1[nH]c1ccccc12,-4%,6%,18µM*,23µM*
COc1ccc(CCNC(=O)c2cc(S(=O)(=O)N3CCOCC3)ccc2N2CCCC2)cc1OC,-1%,-10%,2%,-27%
CC1=C(C(=O)OCCC(C)C)C(c2ccc3c(c2)OCO3)NC(=O)N1 (configuration not stated),0%,/,?,?
CC(/C=C/c1ccco1)=N/NC(=O)Cc1cccs1,-4%,3%,7.1µM*,4µM*
CC(=O)N1CCc2ccc(S(=O)(=O)N3CCc4ccccc43)cc21,1%,8%,21µM*,5.2µM*
O=[N+]([O-])c1c(C(Cl)Cl)nn(-c2ccc(Cl)cc2)c1N1CCCCC1,-3%,3%,?,16µM*
Cc1cccc(NC(=O)c2cnn(-c3ccccc3)c2C)c1C,-2%,5%,-8%,-23%
C1=Nc2c(NCc3ccccc3)ncnc2Oc2ccccc21,-1%,2%,3.7µM*,1µM*
CCCCCCCCCCCCN1[C@@H](CC(=O)OC)c2cc(F)cc(F)c2S1(=O)=O,-4%,/,?,18µM*
Cc1c(C)n(C)c2ccc(C(=O)NCc3cccc(F)c3)cc12,-16%,8%,23µM*,16µM*
Cn1c(=O)c(C(=O)COC(=O)c2cc(C3CC3)nc3ccccc23)c(N)n(Cc2ccccc2)c1=O,-20%,11%,21µM*,16µM*
COCCn1c(SCC(=O)Nc2ccc(F)c(Cl)c2)nc2c(oc3ccccc32)c1=O,-17%,-3%,5.2µM*,?
SMILES,ClpP mod,TDP1 inh,DT40 TDP1 CPT,DT40 TDP1 no CPT
COc1ccc(-n2nc3c(N4CCCC(C(=O)NCc5ccccc5C)C4)nnc(C)c3c2C)cc1 (configuration not stated),28µM*,/,2.9µM*,5.2µM*
COc1ccc(N(CC(=O)N/N=C/c2ccccc2OC)S(=O)(=O)c2ccccc2)cc1,/,/,6%,-6%
O=C(NCCSc1c[nH]c2ccccc12)c1ccc2c(c1)OCO2,2%,3%,1%,-20%
CCc1ccc(-n2c(=O)c3c4c(sc3n(CC(=O)N3CCCCC3CC)c2=O)CCC4)cc1 (configuration not stated),1%,1%,?,?
CCOC(=O)c1ccc(NC(=O)c2cc3c(s2)CCC3)cc1,/,/,8%,?
COc1cc(COCC(O)CN2CCN(CCN3C(=O)c4cccc5cccc(c45)C3=O)CC2)cc(OC)c1OC (configuration not stated),-12%,5%,18µM*,12µM*
O=C(COC(=O)c1cccc(Cl)c1)NCc1ccccc1,/,1%,-14%,-22%
CCOc1ccc(-c2nnc(SCC(=O)N3CCNC3=O)o2)cc1,-1%,0%,-6%,11%
COc1ccccc1NC(=O)CN1CCN(C2c3ccccc3-c3ccccc32)CC1,-3%,7%,18µM*,21µM*
COCOCCn1cc(CN2CCS(=O)(=O)N(Cc3ccc(-c4ccncc4)cc3)C(C)C2=O)nn1 (configuration not stated),-6%,/,-18%,-16%
O=C(NC1CCCCC1)C(c1cccc2ccccc12)n1c(=O)c(-c2ccco2)nc2ccccc21 (configuration not stated),?,/,16µM*,23µM*
COc1ccc(-c2nc(CSCC(=O)N3CCN(c4ccc(OC)cc4)CC3)c(C)o2)cc1,0%,2%,?,10µM*
C/C=C1\COC(C(=O)NCc2ccccn2)(C(F)(F)F)C=C1C=C(C)C (configuration not stated),/,5%,/,/
C#Cc1ccc(NC(=O)C2(C)CCN2C(=O)Cc2ccc(C(C)C)cc2)cc1 (configuration not stated),0%,/,?,?
CC(C)c1ccc(CNCCSc2nnnn2-c2ccccc2)cc1,1%,7%,16µM*,26µM*
O=C(Nc1cc2c(cc1Br)OCCO2)c1cccs1,-1%,-2%,-22%,-30%
COC(=O)c1cc(S(=O)(=O)N(Cc2ccccc2)C(C)(C)C)c[nH]1,-1%,0%,18µM*,16µM*
COc1ccc(C(=O)/C=C/c2ccc(N3CCCCC3)c([N+](=O)[O-])c2)c(OC)c1,1%,11%,?,21µM*
COc1ccc(-c2cc3ccccc3nc2N)cc1OC,4%,/,18µM*,21µM*
COc1cccc(C(=O)Nn2cnnc2)c1OC,1%,/,-11%,1%
Cc1ccc(-n2c(SCC(=O)Nc3cccc(S(N)(=O)=O)c3)nc3ccccc32)cc1,-4%,8%,18µM*,?
Cc1cccnc1C(NC(=O)C1CCN(Cc2ccc(Cl)cc2)CC1)c1ccc(F)cc1 (configuration not stated),1%,/,26µM*,21µM*
COc1ccc2c(CNC3CCC(C)CC3)c(C(=O)O)n(Cc3ccc(F)cc3)c2c1 (configuration not stated),-19%,3%,?,16µM*
CC1CCCN(CC(=O)Nc2ccc(S(=O)(=O)N3CCCC3)cc2)C1 (configuration not stated),/,/,3%,13µM*
COc1ccc(C(=O)/C(C#N)=N/Nc2cccc([N+](=O)[O-])c2)cc1,0%,8%,5.8µM*,4.1µM*
Cc1ccc(C(=O)O)cc1NC(=O)CCc1c(C)noc1C,-1%,/,3%,5%
CCN(CC)C(=O)c1ccc2nc([C@H]3C[C@H](O)[C@@H](CO)O3)[nH]c2c1,-5%,/,-9%,-7%
CCOc1ccccc1CNC(=O)C1CCN(S(=O)(=O)c2cccc3nonc23)CC1,1%,2%,-26%,-22%
O=C1CSc2ccc(C(=O)NCC(c3ccco3)N3CCCCC3)cc2N1 (configuration not stated),0%,0%,-16%,-11%
Cc1ccc(Cl)cc1-c1cc(C(=O)NCc2cc(C(F)(F)F)cc(C(F)(F)F)c2)[nH]n1,-3%,/,?,21µM*

# Screens (PubChem)
